The structures appear in SMILES notation. Records with an inconclusive call do not appear. Active and inactive are the calls of the source. Unless noted, calls come from the whole dose curve; as a rule, active = well fitted curve in the direction sought with a large enough effect in the repeat runs; inconclusive = weak or mixed curves; inactive = no such curve, though single readings can be large; an effect the other way counts as inactive or inconclusive.

The target in test [1] is Progesterone receptor (Homo sapiens) (UniProt P06401). Kind of test: qHTS assay to identify small molecule agonists of the progesterone receptor (PR) signaling pathway (AID 1346784; calls by dose curve; note: nearly all actives have a fitted effect of over 30% in size). Put shortly: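 Using charcoal-stripped serum (2%) to limit endogenous steroids, PR-UAS-bla HEK 293T cells received compounds for 16 hr at 37C after 6 hr plating; beta-lactamase FRET fluorescence was recorded following 2 hr substrate loading at room temperature.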
Chain of Progesterone receptor (Homo sapiens) (P06401 whole entry, looked up): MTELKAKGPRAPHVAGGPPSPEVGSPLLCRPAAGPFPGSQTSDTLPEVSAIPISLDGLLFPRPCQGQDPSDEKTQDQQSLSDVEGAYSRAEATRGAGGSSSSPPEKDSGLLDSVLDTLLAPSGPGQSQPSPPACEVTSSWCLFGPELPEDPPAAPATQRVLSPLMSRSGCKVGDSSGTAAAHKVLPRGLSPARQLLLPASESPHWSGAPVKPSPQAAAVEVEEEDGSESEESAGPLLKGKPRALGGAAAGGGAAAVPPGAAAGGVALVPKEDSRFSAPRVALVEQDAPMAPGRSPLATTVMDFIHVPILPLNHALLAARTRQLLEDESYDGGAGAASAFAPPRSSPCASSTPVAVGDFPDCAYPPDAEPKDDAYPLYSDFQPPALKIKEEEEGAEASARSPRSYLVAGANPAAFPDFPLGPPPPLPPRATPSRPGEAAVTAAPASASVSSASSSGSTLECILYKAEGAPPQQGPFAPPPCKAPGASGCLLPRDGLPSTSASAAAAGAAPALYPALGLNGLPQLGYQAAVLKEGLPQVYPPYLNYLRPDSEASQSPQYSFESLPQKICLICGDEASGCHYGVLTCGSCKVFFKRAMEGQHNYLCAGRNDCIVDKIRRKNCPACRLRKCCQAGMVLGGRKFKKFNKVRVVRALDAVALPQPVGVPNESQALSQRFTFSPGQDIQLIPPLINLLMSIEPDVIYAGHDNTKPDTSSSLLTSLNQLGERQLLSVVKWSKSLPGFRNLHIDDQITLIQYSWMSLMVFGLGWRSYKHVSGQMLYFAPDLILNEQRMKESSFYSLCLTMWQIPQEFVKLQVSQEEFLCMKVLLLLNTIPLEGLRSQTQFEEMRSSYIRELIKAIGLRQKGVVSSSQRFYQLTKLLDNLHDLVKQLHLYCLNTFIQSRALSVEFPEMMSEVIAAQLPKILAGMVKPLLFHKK
Background: In qHTS, concentration-response curves come from the screen itself.

The target is the same in test [2]. In words: qHTS assay to identify small molecule antagonists of the progesterone receptor (PR) signaling pathway (AID 1346795; active = well fitted inhibition curve with a large enough effect in the signal ratio in the repeat runs, not every such curve was filed as active; the % refers to the signal ratio; note: potency is the fitted concentration of half-maximal effect). Put shortly: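 Inhibition of R5020-induced (1 nM final) beta-lactamase reporter signal in PR-UAS-bla HEK293T cells was scored by FRET fluorescence after overnight (16 hr) compound treatment.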
Test [3] can be described thus: qHTS assay to identify small molecule antagonists of the progesterone receptor (PR) signaling pathway - cell viability counter screen (AID 1346798). Note: nearly all actives have a fitted effect of over 50% in size. Note: potency is the fitted concentration of half-maximal effect. Put shortly:
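ATP content as viability readout: CellTiter-Glo luminescence, 30 min room temperature, in PR-UAS-bla HEK293T cells after 16 hr compound/R5020 treatment at 37C and 5% CO2.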

A short description of test [4]: qHTS assay to identify small molecule agonists of the progesterone receptor (PR) signaling pathway - cell viability counter screen (AID 1346799; calls by dose curve; note: nearly all actives have a fitted effect of over 45% in size). Put shortly: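 Cytotoxicity in PR-bla HEK293T cells: 16 h compound, 37C; CellTiter-Glo added post-FRET read; luminescence after 30 min RT.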
Test [5] in a line: qHTS assay to identify small molecule antagonists of the TGF-beta/Smad signaling pathway - cell viability counter screen (AID 1346824). Note: nearly all actives have a fitted effect of over 50% in size. Put shortly: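 Cytotoxicity counter-screen run in the same wells as the beta-lactamase Smad reporter read: CellTiter-Glo luminescence after 30 min at room temperature. HEK 293T SBE-bla cells had 5 hr compound exposure at 37 C with TGF-beta1 (0.25 ng/mL stock).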

Test [6] in a line: qHTS assay to identify small molecule agonists of the TGF-beta/Smad signaling pathway - cell viability counter screen (AID 1346829). Note: nearly all actives have a fitted effect of over 45% in size. Note: potency is the fitted concentration of half-maximal effect. Put shortly:
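Cytotoxicity counter screen: CellTiter-Glo luminescence (30 min, room temperature) measured in the SBE-bla HEK 293T reporter wells after 5 hr compound treatment at 37 C and the 2 hr substrate step.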

A short description of test [7]: qHTS assay to identify small molecule agonists of the TGF-beta/Smad signaling pathway (AID 1346859; active = well fitted activation curve with a large enough effect in the signal ratio in the repeat runs, not every such curve was filed as active; the % refers to the signal ratio; note: series mostly up to about 77 µM). The method in brief: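 Stable Smad binding element-beta-lactamase HEK 293T cells; 5 hr compound exposure at 37 C under 5% CO2; 2 hr room-temperature substrate step; fluorescence excited at 405 nm, collected at 460 nm and 530 nm.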
A short description of test [8]: Human pregnane X receptor (PXR) small molecule agonists, qHTS cell viability counter screen (AID 1346977). Note: nearly all actives have a fitted effect of over 50% in size. Note: potency is the fitted concentration of half-maximal effect. The method in brief: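 Readout is CellTiter-Fluor fluorescence from PXR-Luc HepG2 cells. Plated cells rested 5hr, then were treated with compounds for 24hr at 37C and 5% CO2, with reagent present during the last hour.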
For test [9], the target named is Thyrotropin-releasing hormone receptor (Homo sapiens) (UniProt P34981). In words: qHTS assay to identify small molecule antagonists of the thyrotropin-releasing hormone receptor (TRHR) signaling pathway (AID 1346877; active = well fitted inhibition curve with a large enough effect in the repeat runs, not every such curve was filed as active; note: series mostly up to about 51 µM). The method in brief:
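Screening used HEK293 cells engineered with TRHR, with a brief 5 min room-temperature compound exposure preceding addition of TRH to 1 nM. The read-out was kinetic calcium-dye fluorescence, concentration-response from 15 doses in triplicate.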

The target is the same in test [10]. Kind of test: qHTS assay to identify small molecule agonists of the thyrotropin-releasing hormone receptor (TRHR) signaling pathway (AID 1346891; calls by dose curve;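 note: HEK293 cells expressing TRHR with calcium dye readout; series mostly up to about 58 µM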). Put shortly:
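In 1536-format, 1500 TRHR-Hek293 cells per well grew 18 h, took up calcium dye for 2 h at 37 °C, received compound, and were read kinetically; 15-point titrations, triplicates.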

Chain of Thyrotropin-releasing hormone receptor (Homo sapiens) (P34981 whole entry, looked up): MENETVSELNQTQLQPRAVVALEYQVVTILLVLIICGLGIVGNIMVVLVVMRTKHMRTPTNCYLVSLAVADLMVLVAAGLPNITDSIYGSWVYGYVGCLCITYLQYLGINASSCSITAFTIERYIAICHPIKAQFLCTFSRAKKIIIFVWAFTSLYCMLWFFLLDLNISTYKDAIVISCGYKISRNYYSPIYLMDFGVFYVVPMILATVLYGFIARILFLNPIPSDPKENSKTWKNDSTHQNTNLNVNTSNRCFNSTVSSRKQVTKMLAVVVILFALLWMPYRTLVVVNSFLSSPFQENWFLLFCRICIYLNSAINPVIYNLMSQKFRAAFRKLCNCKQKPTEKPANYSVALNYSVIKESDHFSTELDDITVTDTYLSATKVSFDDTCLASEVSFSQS

Consider `C=CCN1CC[C@]23c4c5ccc(O)c4O[C@H]2C(=O)CC[C@@]3(O)[C@H]1C5`, for which the Potency entry in test [1], in test [2], in test [3], in test [4], in test [5] and in [6] was “inactive” each time. Besides, the Potency result in test [8] is “inactive”. Further, the call in test [7] was inactive.
For the molecule `ClCCCCBr`, the Potency entry in [1], in [2], in [3], in test [5], in test [6] and in test [9] was “inactive” each time. The Potency entry in test [10] and in [8] was “inactive” throughout. In addition, the call in test [7] was inactive.
Consider `ClCc1ccccc1`, for which the Potency entry in test [1], in test [2], in [3], in [4], in [5] and in test [6] was “inactive” throughout. Moreover, the Potency result in test [8] is “inactive”. In addition, the molecule was classed as inactive in test [7].
For `O=C(O)C(F)(F)C(F)(F)C(F)(F)C(F)(F)C(F)(F)C(F)(F)C(F)(F)C(F)(F)C(F)(F)F`, the Potency entry in test [1], in test [2], in test [3], in test [4], in test [5] and in test [6] was “inactive” each time. Moreover, the Potency result in test [8] was “inactive”. Also, the molecule was called inactive in test [7].
In the case of `CCC(Br)(CC)C(=O)NC(N)=O`, the Potency entry in test [1], in test [2], in test [3], in [5], in test [6] and in [9] was “inactive” in each case. Moreover, the Potency entry in test [10] and in test [8] was “inactive” each time. Also, the outcome in test [7] was inactive.
As for `CCOP(=S)(Oc1ccc([N+](=O)[O-])cc1)c1ccccc1` (configuration not stated), the Potency result in test [1], in test [3], in test [5], in test [6], in test [9] and in test [10] was “inactive” throughout. Also, the Potency entry in [8] is “inactive”. Besides, in test [2], the Potency was 2.17 µM (active). Further, the molecule was classed as inactive in [7].
For the molecule `CCN(C)N=O`, the Potency result in test [1], in [2], in test [3], in [4], in test [5] and in [6] was “inactive” throughout. In addition, the Potency entry in [8] is “inactive”. For the same molecule, the outcome in test [7] was inactive.
Consider `C/C=C/C=O`, for which the Potency entry in [1], in test [2], in test [3], in test [4], in test [5] and in test [6] was “inactive” each time. Besides, the Potency entry in [8] is “inactive”. Moreover, the outcome in test [7] was inactive.
Turning to `Clc1cc(C(Cl)(Cl)Cl)cnc1Cl`, the Potency result in test [1], in [2], in test [3], in [4], in test [5] and in test [6] was “inactive” throughout. For the same molecule, the Potency result in test [9] and in [10] was “inactive” in each case.
Regarding `CCCCCC[N+](=O)[O-]`, the Potency result in test [1], in test [2], in [3], in test [4], in test [5] and in test [6] was “inactive” throughout. The Potency result in test [9], in [10] and in test [8] was “inactive” in each case. For the same molecule, the result in test [7] was inactive.
Regarding `CC(C)O.CC(C)O.OCCN(CCO)CCO.OCCN(CCO)CCO.[Ti]`, the Potency result in test [1], in test [2], in [3], in [4], in test [5] and in test [6] was “inactive” each time. Besides, in test [8], the Potency entry was “inactive”. Besides, in test [7], the molecule was classed as inactive.
Take `O=S(=O)(Cl)c1ccccc1`: the Potency entry in test [1], in test [2], in test [3], in test [4], in test [5] and in test [6] was “inactive” throughout. In test [8], the Potency result is “inactive”. In addition, in test [7], the outcome was inactive.
For the molecule `CN(C)c1ccc(N(C)C)cc1`, the Potency entry in test [1], in test [2], in [3], in [5] and in test [6] was “inactive” each time. Moreover, the outcome in test [7] was inactive.
`COc1c(C(C)(C)C)cc([N+](=O)[O-])c(C)c1[N+](=O)[O-]`: the Potency result in test [1], in [2], in test [3], in test [4], in [5] and in test [6] was “inactive” each time. The Potency entry in [8] is “inactive”. Besides, the call in [7] was inactive.
Consider `C=COC(C)=O`, for which the Potency result in [1], in test [2], in test [3], in test [4], in [5] and in test [6] was “inactive” throughout. Also, the Potency entry in [8] was “inactive”. In addition, in [7], the molecule was classed as inactive.
With `c1ccc(CN2CCNCC2)cc1`, the Potency entry in [1], in test [2], in test [3], in test [4], in test [5] and in [6] was “inactive” throughout. Besides, in test [8], the Potency result was “inactive”. For the same molecule, the call in test [7] was inactive.
`Clc1cccc(SC2CCNCC2)n1`: the Potency result in test [1], in test [2], in test [3], in test [4], in [5] and in test [6] was “inactive” in each case. The Potency result in test [8] was “inactive”. Also, the molecule was called inactive in test [7].
In the case of `CCCCCCCCOC(=O)c1ccc(C(=O)OCCCCCCCC)c(C(=O)OCCCCCCCC)c1`, the Potency entry in test [1], in test [2], in test [4], in test [6], in test [9] and in test [10] was “inactive” in each case. For the same molecule, the Potency entry in [8] is “inactive”. The Potency in test [3] was 27.6 µM (active). The outcome in test [7] was inactive.
As to `COC(C)(C)CCC[C@H](C)C/C=C/C(C)=C/C(=O)OC(C)C`, the Potency entry in test [1], in test [2], in test [3], in test [5], in [6] and in test [9] was “inactive” throughout. For the same molecule, the Potency result in test [10] and in [8] was “inactive” in each case. For the same molecule, the call in test [7] was inactive.
Take `CCOC(=O)C(Cl)C(C)=O` (configuration not stated): the Potency result in [1], in test [2], in test [3], in test [4], in test [5] and in test [6] was “inactive” throughout. Besides, the Potency entry in test [9] and in test [8] was “inactive” in each case. Moreover, the molecule was classed as inactive in test [7].
Turning to `Clc1cc(Cl)c(Cl)c(Cl)c1`, the Potency entry in [1], in [2], in test [3], in test [4], in test [5] and in [6] was “inactive” throughout. Also, the Potency result in [8] is “inactive”. Also, the molecule was classed as inactive in test [7].
`CC/C(=N\OC/C=C/Cl)C1=C(O)CC(C2CCOCC2)CC1=O` (configuration not stated): the Potency result in test [1], in test [2], in test [3], in test [4], in [5] and in test [6] was “inactive” in each case. Also, the Potency result in test [8] was “inactive”. Further, the molecule was classed as inactive in test [7].
Consider `CS/C(C)=N/OC(=O)N(C)SN(C)C(=O)O/N=C(\C)SC`, for which the Potency result in test [1], in test [2], in test [3], in test [4], in test [5] and in [6] was “inactive” in each case. In test [10], the Potency result was “inactive”. For the same molecule, in test [7], the result was inactive.
As for `CC(C)N(CCC(C(N)=O)(c1ccccc1)c1ccccn1)C(C)C` (configuration not stated), the Potency entry in test [1], in [2], in test [3], in [4], in test [5] and in [6] was “inactive” throughout. In test [8], the Potency result is “inactive”. Moreover, the molecule was called inactive in [7].
On to `ClCC(Br)CBr` (configuration not stated), for which the Potency entry in test [1], in test [2], in test [3], in test [4], in test [5] and in test [6] was “inactive” in each case. The Potency entry in test [8] was “inactive”. Besides, the call in [7] was inactive.
Regarding `CC1C(=O)C[C@]2(C(C)C)C[C@H]12` (some centres not stated), the Potency result in [1], in [2], in test [3], in test [4], in test [5] and in [6] was “inactive” throughout. Also, in test [8], the Potency result is “inactive”. Moreover, the molecule was called inactive in test [7].
`COC(=O)c1cncn1C(C)c1ccccc1` (configuration not stated): the Potency entry in test [1], in test [2], in [3], in [5], in test [6] and in test [8] was “inactive” each time. For the same molecule, the molecule was classed as inactive in test [7].
Turning to `Nc1ccc(N=Nc2ccc(-c3ccc(N=Nc4c(S(=O)(=O)O)cc5cc(S(=O)(=O)O)c(N=Nc6ccccc6)c(O)c5c4N)cc3)cc2)c(N)c1`, the Potency result in [1], in test [2], in test [3], in test [4], in test [5] and in test [6] was “inactive” in each case. Moreover, the outcome in [7] was inactive. Moreover, the Potency in [8] is 17.6 µM (active).
On to `CCOP(=O)(OCC)O/C(=C/Cl)c1ccc(Cl)cc1Cl`, for which the Potency entry in test [1], in test [3], in test [5], in [9] and in test [10] was “inactive” throughout. The Potency in test [2] is 10.9 µM (active). The outcome in test [7] was inactive.
`C(=NC1CCCCC1)=NC1CCCCC1`: the Potency entry in [1], in [2], in [5], in [9] and in test [10] was “inactive” throughout. In addition, the Potency in test [6] is 49.3 µM (active).
Regarding `CN1[C@@H]2CC[C@H]1CC(OC(=O)c1cc(Cl)cc(Cl)c1)C2` (some centres not stated), the Potency result in test [1], in [2], in test [5], in [6], in test [9] and in [10] was “inactive” in each case. Also, the molecule was called inactive in [7].
On to `CCOC(=O)COc1cc(-c2nn(C)c(OC(F)F)c2Cl)c(F)cc1Cl`, for which the Potency result in [1], in test [2], in test [4], in [5], in test [6] and in [9] was “inactive” each time. Also, the Potency entry in [10] and in test [8] was “inactive” throughout.
